Consider 16 molecules from PubChem BioAssay.

Assay [1] relates to XIP peptide (Xip251-270) binding. The assay can be described thus: small-molecule binders of XIP peptide, primary screen, biochemical, small-molecule microarray, fluorescence 635/667 nm, 0.1 µg/mL protein (AID 1182). The note with it: fluorescent protein binding, 635 nm, higher = more signal, called active from +8 up or from −8 down.
For assay [2], the system named is XIP peptide (Xip251-270). The assay can be described thus: small-molecule binders of XIP peptide, primary screen, biochemical, small-molecule microarray, fluorescence 635/667 nm, 0.5 µg/mL protein (AID 1183). To be noted: small-molecule microarray binding, fluorescence 635 nm; higher = more signal.
A short description of assay [3]: Plasmodium falciparum growth inhibition, primary screen, strain 3D7, DAPI fluorescence, 100 nL (AID 1184).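 Further: parasites grown inside human red blood cells in medium with human serum.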 To be noted: P. falciparum 3D7 growth, 3 d, higher = more signal.
Assay [4] deals with Homeobox protein Hox-A13 (Mus musculus) (UniProt Q62424). Kind of assay: inhibitors of HoxA13-DNA binding, primary screen, biochemical, fluorescence polarization, labeled oligonucleotide (AID 1185). The note with it: 15 min, higher = more signal, called active from +8 up or from −8 down. In general terms: In fluorescence polarisation assays a small probe gives low polarisation when free and higher when bound to something large.
Chain of Homeobox protein Hox-A13 (Mus musculus) (Q62424 whole entry, looked up): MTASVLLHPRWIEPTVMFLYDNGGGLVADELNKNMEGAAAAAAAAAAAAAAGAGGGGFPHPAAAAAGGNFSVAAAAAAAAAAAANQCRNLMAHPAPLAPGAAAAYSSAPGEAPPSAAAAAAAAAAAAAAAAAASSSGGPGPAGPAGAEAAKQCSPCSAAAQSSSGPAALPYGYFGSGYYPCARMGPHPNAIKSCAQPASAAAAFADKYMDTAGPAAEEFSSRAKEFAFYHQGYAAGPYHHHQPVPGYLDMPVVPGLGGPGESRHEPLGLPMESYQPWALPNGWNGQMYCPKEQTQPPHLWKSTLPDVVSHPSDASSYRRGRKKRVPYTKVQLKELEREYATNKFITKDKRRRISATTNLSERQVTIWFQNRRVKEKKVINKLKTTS

A short description of assay [5]: inhibitors of hydroxyurea-induced Chk1 phosphorylation, primary screen, imaging, HeLa, phospho-Chk1 antibody, percent positive cells (AID 1186). The note with it: hydroxyurea-induced phospho-Chk1 immunofluorescence imaging, higher = more signal.
The nature of assay [6]: inhibitors of hydroxyurea-induced Chk1 phosphorylation, primary screen, imaging, HeLa, phospho-Chk1 nuclear intensity (AID 1187). To be noted: hydroxyurea-induced phospho-Chk1 immunofluorescence imaging, higher = more signal.

SMILES strings stand for the structures. Active and inactive are the calls of the source. Unless noted, how the calls were made is not given here.

Turning to `C#CCNC(=O)[C@H](Cc1ccccc1)NC(=O)CCC(=O)O`, the composite z-score in assay [1] was 0.234 (inactive); in assay [2], -1.75. Also, the z-score in assay [3] was -0.213; in assay [4], -0.118 (inactive); in assay [5], -0.482 (inactive); in assay [6], -0.815 (inactive).

For the molecule `O=C1NC(=O)C2C1C=CC(C(O)c1ccccc1)N2Nc1ccc(Cl)cc1Cl` (stereo unspecified), the composite z-score in assay [1] is -0.0839 (inactive); in assay [2], 0.812. Besides, the z-score is 0.416 in assay [3], -5.54 (inactive) in assay [4], -0.346 (inactive) in assay [5] and -0.621 (inactive) in assay [6].

Take `CC(C)C[C@@H]1NC(=O)[C@@H]2C[C@H](C(=O)NCCCCCN)[C@H](c3cccc(OCCO)c3)N2C1=O`: the results for the composite z-score in assay [1] and in assay [2] were 0.0825 (inactive) and 0.758, respectively. Further, the z-score in assay [3] is -0.0757; in assay [4], -3.34 (inactive); in assay [5] it was -0.356 (inactive); in assay [6], -0.49 (inactive).

On to `[N-]=[N+]=NCc1ccccc1C[C@@]1(C(=O)NCC(O)CO)N=C(c2ccc(OCCCO)cc2)O[C@@H]1c1ccccc1N=[N+]=[N-]` (stereo partly specified), for which the composite z-score in assay [1] is 1.78 (inactive); in assay [2] it was 0.384. Besides, the z-score in assay [3] is -2.37; in assay [4], -1.72 (inactive); in assay [5] it was -0.0225 (inactive); in assay [6] it was 0.105 (inactive).

Take `CC(C)C(CO)N1C(=O)[C@@H]2[C@H]3C(=O)OCC=C[C@H]3OC23C=CCN(C(C)C)C(=O)[C@@H]13` (stereo partly specified): the composite z-score in assay [1] was 1.63 (inactive); in assay [2], -0.0455. The z-score in assay [3] is -0.499; in assay [4], -4.02 (inactive); in assay [5], 0.475 (inactive); in assay [6], 0.305 (inactive).

For `COc1ccc(C(=O)Nc2ccc(CN3C(=O)[C@@]4(O[C@@H](CCO)[C@H]([Si](C)(C)c5ccc(OC)cc5)[C@H]4C)c4ccccc43)cc2)cc1`, the composite z-score in assay [1] is 0.264 (inactive); in assay [2], 0.758. Moreover, the z-score in assay [3] is -2.74; in assay [4], -1.17 (inactive); in assay [5], -0.0822 (inactive); in assay [6], -0.0421 (inactive).

Turning to `CCOC(=O)C[C@H]1[C@H](OC(=O)Cc2ccc3c(c2)OCO3)[C@@H](NC(=O)c2ccc3ccccc3c2)c2cc(OCCCO)ccc2N1C(=O)c1ccccc1`, the composite z-score was 0.0654 (inactive) in assay [1] and 0.263 in assay [2]. The z-score in assay [3] is 0.168; in assay [4], -2.57 (inactive); in assay [5], -0.251 (inactive); in assay [6], -0.629 (inactive).

`COc1ccc(C(O)C2C=CC3C(=O)N(c4ccccc4)C(=O)C3N2Nc2ccc(C(C)C)cc2)cc1OCc1ccccc1` (stereo unspecified): the composite z-score in assay [1] is 0.658 (inactive); in assay [2], 0.8. Also, the z-score in assay [3] was 0.1; in assay [4], -0.47 (inactive); in assay [5], -0.309 (inactive); in assay [6], -0.472 (inactive).

On to `COC(=O)[C@@]1(Cc2ccc(OC)cc2)[C@H]2c3cc(C(=O)N4CCCC4)n(Cc4ccc(OC)c(OC)c4)c3C[C@H]2CN1C(=O)c1ccccc1`, for which the composite z-score in assay [1] was 1.27 (inactive); in assay [2] it was 0.653. Besides, the z-score in assay [3] is -1.65; in assay [4], -4.91 (inactive); in assay [5] it was 0.666 (inactive); in assay [6] it was 0.699 (inactive).

As for `CCCC#C[Si](O[C@H](CC)c1cn([C@H](CO)Cc2ccccc2)nn1)(C(C)C)C(C)C`, the composite z-score in assay [1] was 0.149 (inactive); in assay [2] it was 0.405. Further, the z-score in assay [3] is 0.129; in assay [4] it was -0.713 (inactive); in assay [5], 0.112 (inactive); in assay [6], -0.311 (inactive).

As for `O=C1OCCC/C=C\[C@H]2OC34C=CCN(CCN5CCOCC5)C(=O)[C@H]3N(CCCO)C(=O)[C@@H]4C12` (stereo partly specified), the composite z-score is 0.976 (inactive) in assay [1] and -1.17 in assay [2]. Also, the z-score in assay [3] was 0.211; in assay [4], -6.44 (inactive); in assay [5] it was 0.697 (inactive); in assay [6] it was 0.826 (inactive).

As to `COC(=O)C(CC#Cc1ccc2c(c1)[C@]1(C(=O)N2)[C@H](c2ccc(O)cc2)N2[C@H](c3ccccc3)[C@H](c3ccccc3)OC(=O)[C@H]2[C@@H]1C(=O)Nc1nc2ccccc2s1)C(=O)OC`, the composite z-score in assay [1] is 1.09 (inactive); in assay [2] it was 0.833. Moreover, the z-score is -0.591 in assay [3], -0.645 (inactive) in assay [4], -0.0827 (inactive) in assay [5] and -0.46 (inactive) in assay [6].

Take `COC(=O)[C@@]1(Cc2ccc(OC)cc2)[C@H]2c3cc(C(=O)N4CCCC4)n(Cc4ccsc4Br)c3C[C@H]2CN1C(=O)c1ccccc1`: the values for the composite z-score in assay [1] and in assay [2] were -0.0625 (inactive) and 0.75, respectively. The z-score is -1.59 in assay [3], -5.51 (inactive) in assay [4], -0.592 (inactive) in assay [5] and -1.13 (inactive) in assay [6].

`O=C1O[C@H](c2ccccc2)[C@H](c2ccccc2)N2[C@H]1[C@@H](C(=O)Nc1nc3ccccc3s1)[C@]1(C(=O)Nc3ccc(C#CCCO)cc31)[C@H]2c1ccc(OCCO)cc1`: the composite z-score in assay [1] was 0.497 (inactive); in assay [2] it was 0.769. The z-score in assay [3] is -1.19; in assay [4] it was 1.37 (inactive); in assay [5], -0.239 (inactive); in assay [6], -0.262 (inactive).

As for `COc1ccc([Si](C)(C)[C@@H]2[C@@H](CCO)O[C@]3(C(=O)N(Cc4ccc(N5C(=O)COc6ccccc65)cc4)c4ccccc43)[C@H]2C)cc1`, the results for the composite z-score in assay [1] and in assay [2] were 0.906 (inactive) and 0.811, respectively. In addition, the z-score in assay [3] is -2.81; in assay [4], -2.08 (inactive); in assay [5], -0.591 (inactive); in assay [6], -1.55 (inactive).

For the molecule `COCCOC(=O)N1C(=O)[C@@]2(c3cc(C#CCCO)ccc31)[C@H](c1ccc(OCCO)cc1)N1[C@H](c3ccccc3)[C@H](c3ccccc3)OC(=O)[C@H]1[C@@H]2C(=O)N1CCN(c2ncccn2)CC1`, the composite z-score in assay [1] was -0.112 (inactive); in assay [2], 0.676. The z-score in assay [3] is -1.98; in assay [4], 0.671 (inactive); in assay [5] it was 0.159 (inactive); in assay [6], -0.0774 (inactive).
